Test: probe aCHRDL2 binding to arrayed compounds – biochemical, biotinylated probe, 635/667 nm fluorescence, primary screen (AID 1100)
Settings: small-molecule microarray, higher = more signal
For `COC(=O)[C@H](C)NC(=O)CCC1CC(OC(=O)NCCc2ccc(F)cc2)CC2(CCCC(COC(=O)NCC3CCCCC3)O2)O1` (some centres not stated), the composite z-score was -0.446. `COc1ccc2c(c1)O[C@@H](c1cccc(C(F)(F)F)c1)[C@H](O)C2=O` showed a composite z-score of -0.324. `CCOC(=O)[C@H](Cc1ccccc1)NC(=O)CCC1CC(OC(=O)NCc2ccc3c(c2)OCO3)CC2(CCCC(COC(=O)NCCOc3ccccc3)O2)O1` (some centres not stated) showed a composite z-score of -0.704. In the case of `CC(=O)OC[C@H]1O[C@@H](ON=C(C)C)[C@H](OC(C)=O)[C@@H](OC(C)=O)[C@@H]1OC(C)=O`, the composite z-score is reported as 0.46. In the case of `CCOC(=O)[C@H](Cc1ccccc1)NC(=O)CCC1CC(OC(=O)NCc2ccc3c(c2)OCO3)CC2(CCCC(COC(=O)NCCc3ccc(Cl)cc3)O2)O1` (some centres not stated), the composite z-score is reported as -0.509. `O=C1C=C[C@@H](O)[C@@H]2[C@@H]3C(=O)N(Cc4ccccc4)C(=O)[C@@H]3CC[C@@H]12` showed a composite z-score of -0.684. `COC(=O)C1=C(C)N(Cc2ccccc2)C2=C3C(=O)OCC[C@@H]3[C@@](O)(C(=O)OC)C(=O)N2[C@@H]1c1ccccc1` gave a composite z-score of -0.538. Molecule `CCCNC(=O)OC[C@H]1O[C@H](CCON=C[C@@H](NS(=O)(=O)c2ccc(C)cc2)[C@H](C)C=CCC(=O)OC)C=C[C@@H]1Oc1ccc(OC)cc1` has a composite z-score of 0.0838. `CC=CC1=C(CO)[C@H](O)[C@H]2O[C@H]2[C@@H]1O` showed a composite z-score of -1.13. `COc1ccc(O[C@H]2C=C[C@@H](C#Cc3ccccc3)O[C@@H]2CO)cc1` showed a composite z-score of -0.253. `COC(=O)[C@@H]1CC[C@H](C)[C@@H](c2ccc(C)cc2)N1C(=O)c1ccc(C=NOC[C@H]2O[C@H](c3ccccc3)C=C[C@@H]2Oc2ccc(OC)cc2)cc1` showed a composite z-score of -0.32. `CON=C1c2cc(OC)ccc2O[C@H](c2cccc(OC)c2)[C@H]1O` showed a composite z-score of -0.365. Molecule `C[C@@H]1CC[C@H]2C(=O)OC(Cc3ccccc3)CN2[C@H]1c1ccc(Br)cc1` (some centres not stated) has a composite z-score of -0.312. Molecule `C=CCOCC1CN2[C@@H](CC[C@@H](C)[C@@H]2c2ccc(Br)cc2)C(=O)O1` (some centres not stated) has a composite z-score of -0.165. Work on `COc1ccc(COC(=O)NN=C2C[C@@H](O)[C@@H](O)[C@@H]3[C@@H]4C(=O)N(Cc5ccccc5)C(=O)[C@@H]4CC[C@@H]23)cc1` yielded a composite z-score of -0.249. In the case of `COC(=O)[C@H](C)NC(=O)CCC1CC(OC(=O)NCCc2ccc(F)cc2)CC2(CCCC(COC(=O)NCCOc3ccccc3)O2)O1` (some centres not stated), the composite z-score is reported as -0.224. In the case of `COC(=O)[C@H](C)NC(=O)CCC1CC(OC(=O)NCCc2ccc(F)cc2)CC2(CCCC(COC(=O)NCCc3ccccc3OC)O2)O1` (some centres not stated), the composite z-score is reported as -0.494. Work on `CCOC(=O)[C@H](CC(C)C)NC(=O)CCC1CC(OC(=O)NCc2ccc3c(c2)OCO3)CC2(CCCC(COC(=O)NCCC(C)C)O2)O1` (some centres not stated) yielded a composite z-score of -0.36. For `C=C(C)C(=O)OC[C@H]1CN2[C@@H](CC[C@@H](C)[C@@H]2c2ccc(Br)cc2)C(=O)O1`, the composite z-score was -0.264. For `CO[C@@H]1COC(=O)[C@H](COCc2ccccc2)NC(=O)CC=C[C@@H](C)[C@H](OC)COC(=O)[C@@H](C)NC(=O)CC=C[C@H]1C`, the composite z-score was -0.97. `O=C1C[C@H](c2ccccc2)[C@H](c2ccc(Br)cc2)O1` showed a composite z-score of -0.939. Work on `CC(CCN1CCCc2nc(C)c(C)cc21)=NO[C@H](C)c1cn([C@H](CO)Cc2ccccc2)nn1` yielded a composite z-score of -0.395. In the case of `COC(=O)[C@@H]1CC[C@H](C)[C@@H](c2ccc(Br)cc2)N1C(=O)C(F)(F)F`, the composite z-score is reported as -0.174. With `CC(CCN1CCCc2nc(C)c(C)cc21)=NOC[C@@H](O)COCc1ccco1` the composite z-score was -0.216. For `C#CCCCON=C1C[C@@H](O)[C@@H](O)[C@@H]2[C@@H]3C(=O)N([C@@H](C)c4ccccc4)C(=O)[C@@H]3CC[C@@H]12`, the composite z-score was 0.0951. For `O=C1C2=CC[C@H]3C(=O)N(Cc4ccccc4)C(=O)[C@H]3[C@H]2[C@H](O)[C@@H]2O[C@H]12`, the composite z-score was -0.417. In the case of `CC(CCC(=O)OC[C@H]1O[C@H](C#Cc2ccccc2)C=C[C@@H]1Oc1ccc(C)cc1)=NOC(C)CN1CCCCc2nc(C)c(C)cc21` (some centres not stated), the composite z-score is reported as 0.159. With `CCOC(=O)NN=C1C[C@@H](O)[C@@H](O)[C@@H]2[C@@H]3C(=O)N(CC)C(=O)[C@@H]3CC[C@H]12` the composite z-score was -0.254. `CON=C(C)CCN1CCCCc2nc(C)c(C)cc21` showed a composite z-score of -0.0831. `CO[C@@H](C1CCCCC1)[C@@H](C)[C@H](OCc1cccc(Br)c1)[C@@H](C)CO` gave a composite z-score of -0.426. For `O=C1CCCC=C1C(O)COCc1ccccc1` (configuration not stated), the composite z-score was -0.344. In the case of `C=CC[C@@H]1C=C[C@H](ON=CC[C@@H]2C=C[C@H](OC(C)=O)[C@@H](COC(C)=O)O2)[C@@H](CO)O1`, the composite z-score is reported as -0.293.

Source: PubChem BioAssay
